Results published in PubChem BioAssay AID1220 (Sanford-Burnham Center for Chemical Genomics, 2008).
Several values for one entry are separate records, joined by “and”; a condition that tells them apart may be missing. Equal values may be shown once. About 1,300 (0.68%) of roughly 190,000 compounds were called active. This is one part of a sample in which actives are shown more often than they occur. Values without a mark were called inactive. Rule as the data show it: active = inhibition above about 50%; inactive = the rest.

target: Mannose-6-phosphate isomerase (Homo sapiens) (UniProt P34949); assay: human PMI inhibitors, high substrate, primary screen, biochemical, fluorescence intensity, high mannose 6-phosphate (AID 1220); conditions: recombinant PMI enzyme, coupled fluorescence intensity; at 20 µM; active compounds read high
Sequence (P34949 whole entry, looked up): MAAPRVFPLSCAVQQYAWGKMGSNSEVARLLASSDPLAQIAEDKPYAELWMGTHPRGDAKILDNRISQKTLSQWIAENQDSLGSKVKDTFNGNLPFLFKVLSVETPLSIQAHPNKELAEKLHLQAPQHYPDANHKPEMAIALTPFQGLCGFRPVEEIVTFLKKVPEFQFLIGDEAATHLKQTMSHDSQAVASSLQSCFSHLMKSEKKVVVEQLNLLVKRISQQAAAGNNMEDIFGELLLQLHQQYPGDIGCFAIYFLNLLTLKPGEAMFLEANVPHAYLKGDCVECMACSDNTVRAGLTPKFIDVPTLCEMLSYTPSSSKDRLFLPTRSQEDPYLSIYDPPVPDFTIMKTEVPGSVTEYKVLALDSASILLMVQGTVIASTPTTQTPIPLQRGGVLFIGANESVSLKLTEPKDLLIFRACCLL

SMILES	inhibition
CCn1c(SCC(=O)N/N=C/C(C)=C/c2ccco2)nnc1-c1ccccc1	43.3%
O=C1c2cccc3c(O)ccc(c23)C(=O)N1Cc1ccccc1	7.6%
COc1cccc(CNc2ccc(F)c(Cl)c2)c1OC	-11%
Oc1ccc(N=Cc2ccc(O)c(O)c2)cc1	52.6% (active)
C/C(CC(=O)Nc1ccc(Cl)c(C(F)(F)F)c1)=N\NC(=O)c1cc2ccccc2cc1O	-5.7%
CCCC(=O)NC(c1ccccc1OC)c1ccc2cccnc2c1O (centres undefined)	39.5%
Clc1ccc(/C=N/c2c(-c3ccc(Cl)cc3)nc3n2CCS3)cc1	0.3%
COc1ccc(N=Cc2c(O)[nH]c3ccccc23)cc1	1.9%
CCOC(=O)c1nn(-c2ccc(C)c(C)c2)cc1O	12.2%
CN(N)c1ccc2c(C(F)(F)F)cc(C(F)(F)F)nc2n1	-11.3%
CC(=O)Oc1c(C)cc(O)c2ccccc12	19.2%
CC(/C=N\NC(=O)CN1CCN(Cc2ccccc2)CC1)=C\c1ccco1	9.7%
O=C(NC1CCN(S(=O)(=O)c2ccccc2)CC1)C1CCCCC1	7.7%
COc1ccc(NC(=O)C(c2cc3c(cc2[N+](=O)[O-])OCO3)N(C)C)cc1 (centres undefined)	55.6% (active)
CCOc1cc(N2CCOCC2)c(OCC)cc1NC(=O)c1ccc(OC(C)C)cc1	19.1%
CO/N=C/CC(=O)c1cnc(-c2ccc(Cl)cc2)s1	53.8% (active)
COC(=O)c1c(-c2ccc(C)cc2)csc1NC(=O)C1CC=CCC1C(=O)O (centres undefined)	2.6%
S=C(Nc1ccc2c(c1)OCO2)Nc1ccc2c(c1)OCO2	62.3% (active)
CCC(C)(C(=O)NC1CCCC1)N(Cc1cccs1)C(C)=O (centres undefined)	0.2%
CCNC(=S)Nc1cc(OCC)c(N2CCOCC2)cc1OCC	58% (active)
Cc1cc(=O)n(C)c2ccccc12	-8.5%
CCOc1cc(N2CCOCC2)c(OCC)cc1NC(=O)c1cc(C)cc(C)c1	40.8%

SMILES	inhibition
Cc1ccc(C2C(C#N)=C(N)Oc3c2c(=O)n(C)c(=O)n3C)cc1 (centres undefined)	-24.8%
CN1CC=C2C(C#N)=C(N)C(C#N)(C#N)C(CCc3ccccc3)C2C1 (centres undefined)	17.3%
CCOC(=O)C1=C(C)NC(C)=C(C(=O)OCC)C1C(=O)OCC(N)=O	-7.6%
CC(C)C[C@H](NC(=O)c1nc[nH]c1C(=O)NC(c1ccccc1)c1ccccc1)C(=O)OCc1ccccc1	15%
Cc1ccc(NC(=O)c2ccco2)c(NC(=O)C2CCCO2)c1 (centres undefined)	11.8%
CN(C)c1ccc2c(=O)[nH][nH]c(=O)c2c1	24.5%
COc1ccc(-c2oc3ncnc(N)c3c2-c2ccccc2)cc1	5.7%
CC(=O)NC(=S)Nc1ccc(S(=O)(=O)N2CCOCC2)cc1	-4.7%
COc1ccc(C(=O)NCCSc2ccccc2)cc1	7.1%
CC(=O)Nc1cc(C(C)C)c(O)c(C(C)C)c1	6.7%
O=C(O)C1CN(c2ncccc2[N+](=O)[O-])C1	26.1%
CC1(C)OC(C)(C)/C(=C/Nc2ccc(O)cc2)C1=O	52.5% (active)
CC1(C)CC(=O)C2=C(C1)NC(=O)NC2c1ccccc1 (centres undefined)	-2.6%
COc1ccc(S(=O)(=O)NNC(=O)C2CC(c3cccnc3)=NO2)cc1 (centres undefined)	-11%
Cc1ccc(C(=O)Nc2ccc(C(=O)N/N=C/c3c[nH]c4ccccc34)cc2)cc1	11.4%
Cc1c(OCC(F)(F)F)ccnc1CS(=O)c1nc2ccccc2[nH]1 (centres undefined)	4.7% and 13.1%
Cc1ccccc1C(=O)NC1CCN(Cc2nnnn2Cc2ccc(F)cc2)CC1	4.6%
CC1CN(C)C(C)C/C1=N\Oc1ccc([N+](=O)[O-])cc1 (centres undefined)	-6.4%
O=C(O)c1cccc(N2C(=O)/C(=C/c3ccc(SCc4ccc(Cl)cc4)o3)SC2=S)c1	67.9% (active)
COc1ccc(N/C=C/C(=O)C(F)(F)F)cc1	14.6%
COc1ccc(-c2nc(S(=O)(=O)c3ccccc3)c(N3CCOCC3)o2)cc1	3.3%
c1cncc(CSc2ccc(-c3cccnc3)nn2)c1	-3.2%

SMILES	inhibition
COc1ccc(OC)c(-c2csc(NC(=O)c3ccc(OCC4CCCO4)cc3)n2)c1 (centres undefined)	104% (active)
Cc1ccc(C2C(C#N)=C(N)SC(N)=C2C#N)o1	-7.3%
Cc1c(NC(=O)Oc2ccccc2)sc(=S)n1C	-4.6%
Cc1ccc(NC2=C/C(=N/S(=O)(=O)c3cccs3)c3ccccc3C2=O)cc1	47.9%
COc1ccc(N2CCN(C(c3cccs3)C(C)NS(=O)(=O)c3ccccc3)CC2)cc1 (centres undefined)	20.1%
C#CCNC(=O)C1=C[C@@H](c2cn(C(C)=O)c3ccccc23)C[C@@H](OCCCCO)O1	22.9%
N#Cc1c(NC(=O)c2ccccc2Cl)n(Cc2ccccc2)c2nc3ccccc3nc12	32.7%
O=C(NC(=S)Nc1cc(C(F)(F)F)ccc1N1CCOCC1)c1sc2ccccc2c1Cl	2.7%
O=C(COc1cccc2c1CCN(Cc1ccc(Cl)cc1)C2=O)N1CCOCC1	-2.4%
CCN(CC)S(=O)(=O)c1cccc(NC(=O)COC(=O)c2n[nH]c(=O)c3ccccc23)c1	53.3% (active)
Cc1cc(C(=O)COc2cccnc2[N+](=O)[O-])c(C)n1Cc1cccs1	64.4% (active)
Cc1occc1-c1nnc(SCC(=O)N2CCOCC2)n1CC(C)C	6.1%
NC(=O)C1=C[C@@H](c2ccc(C(F)(F)F)cc2)C[C@@H](OCc2ccc(CO)cc2)O1	61.6% (active)
COc1ccc(C=Nc2cccc3ncccc23)cc1	63.3% (active)
O=[N+]([O-])c1c(NCCCO)cc(N2CCN(Cc3ccc4c(c3)OCO4)CC2)c2nonc12	45.2%
NC(=O)C1CCN(C(=O)C2CCN(S(=O)(=O)c3ccccc3)CC2)CC1	5%
C#CCOCCOCCOCCNc1nc(N2CCN(C(=O)Cn3cc(CCCN=C(N)N)nn3)CC2)nc(N2CCN(C(=O)[C@H]([C@@H](C)CC)n3cc(CCCN=C(N)N)nn3)CC2)n1	-53.5%
COc1cc(C(=O)O/N=C2/C=CC(=O)C(C)=C2C)cc(OC)c1OC	66% (active)
N#CC1=C(N)Oc2c(sc3ccccc23)C1c1ccco1 (centres undefined)	53.1% (active)
COC(=O)CN1C(=O)S/C(=C/c2ccc(N3CCCCC3)o2)C1=O	46%
CC1CCN(CCOCCOc2ccc(Cl)cc2Br)CC1	-7.9%
C=CCSc1nc2sc3c(c2c(=O)n1CC=C)CCc1ccccc1-3	33.5%

SMILES	inhibition
N#CC1=C(N)OC2=C(CN(Cc3ccccc3)C/C2=C\c2cccnc2)C1c1cccnc1 (centres undefined)	11.3%
Cc1cc(C)c2cc(CNC3CCCC3)c(Cl)nc2c1	3.4%
CCCCNC(=S)N(C)/N=C/c1c(C)[nH]c2ccccc12	9.5%
COCCn1c(=O)[nH]c2cc(C(=O)NCCCN3CCN(c4ccc(F)cc4)CC3)ccc2c1=O	-12.2%
O=c1cc(Nc2ccc3c(c2)OCCO3)[nH]c(=O)n1-c1ccc(Cl)cc1	8%
CC(=O)NC1(C2CCCCC2=O)CCCCC1 (centres undefined)	4.2%
CCOC(=O)c1sc2ncnc(N3CCN(CC)CC3)c2c1C	-2.6%
CCOC(=O)c1nn(-c2ccc(OC)cc2)c(=O)c2c(N)scc12	27.4%
CCCCC(=O)Nc1cc2nn(-c3ccc(OC)cc3)nc2cc1C	10.9%
N#CC1=C(N)SC2(CCCCC2)SC1c1ccccc1 (centres undefined)	-5.5%
CCCc1nc2c(=O)[nH]c3ccccc3c2o1	-0.9%
O=C(COC(=O)c1ccncc1)Nc1cccc(Cl)c1	23.4%
CN(C)CCCNc1oc(-c2ccccc2)nc1C#N	-7.3%
O=C(N/N=C/c1cccc([N+](=O)[O-])c1)c1ccc(COc2ccccc2-c2ccccc2)cc1	0.3%
CN(C)c1ccc(C(CNS(=O)(=O)c2ccc3ccccc3c2)c2c[nH]c3ccccc23)cc1 (centres undefined)	13.6%
CCCCOC(=O)c1ccc(NC(=S)NC(=O)c2c(Cl)cnn2C)cc1	62.3% (active)
COc1ccc(/C=C/C(=O)OCCCN(C)C)cc1	-6.3%
COc1ccc(/C=N/Nc2nc(N3CCCC3)nc(N3CCCC3)n2)cc1	0.1%
O=C1N/C(=C/c2ccc(N3CCOCC3)o2)C(=O)N1c1ccccc1	9%
O=C(CSc1cccc2cccc(Cl)c12)NC1=NCCS1	51.9% (active)
O=S(=O)(c1ccccc1)N1CCN=C1SCc1ccc(Cl)cc1	51.5% (active)
O=C1OCCC1Sc1nc2ccccc2c(=O)n1Cc1ccccc1 (centres undefined)	-1.6%

SMILES	inhibition
O=C(N/N=C/c1cc(Br)c(Br)o1)C(O)c1ccccc1 (centres undefined)	5.2%
COc1cccc(CNc2ccc(N3CCC(C)CC3)cc2)c1OC	63.1% (active)
NC(=O)C1CCN(C(=O)c2cc3n(n2)C(C(F)(F)F)CC(c2ccco2)N3)CC1 (centres undefined)	0.3%
O=C(Nc1cccn2ncnc12)C(F)(F)F	-1.2%
O=C1S/C(=C\c2ccc(N3CCOCC3)o2)C(=O)N1Cc1c(F)cccc1Cl	56.3% (active)
CC1(C)C(=O)Nc2ccccc2N1C(=O)COc1cccnc1[N+](=O)[O-]	-1.5%
O=C1c2ccccc2C(Nc2ccc3c(c2)OCCO3)N1Cc1ccco1 (centres undefined)	0.2%
COc1ccc(CCNC(=O)c2ccc(SC)cc2OC)cc1	-1.4%
CCOc1ccc(N=C2NN=C(c3cc(C)n(CC4CCCO4)c3C)CS2)cc1 (centres undefined)	-81.4%
Cc1ccc2cccnc2c1N	70.5% (active)
O=C(COC(=O)Cc1ccccc1[N+](=O)[O-])NCC1CCCCC1	-5.7%
CCc1ccccc1OCc1nc2ccc(S(=O)(=O)N3CCOCC3)cc2[nH]1	9.5%
Cc1ccc2cc(C#N)c(N3CCCC3)nc2c1C	-56.8%
C=CCSc1nnc(NC(=O)CSc2nc3ccccc3[nH]2)s1	4.3%
Cc1ccc(NC(=S)/C(=C(\[O-])c2ccc(Cl)s2)[n+]2cccc(CO)c2)cc1C	10.4%
CCCCN(CC)CCNC(=O)CCC(=O)Nc1ccc2nc(N3CCN(C)CC3)cc(C)c2c1	58.2% (active)
O=c1cc(CO)oc(C(Nc2cccc([N+](=O)[O-])c2)c2ccccn2)c1O (centres undefined)	28.5%
CC(C)C(=O)N1c2ccccc2NC2=C(C(=O)CCC2)C1c1ccc(N(C)C)cc1 (centres undefined)	60.7% (active)
Cc1ccnc(N=Cc2c(O)ccc3oc4c(c23)CCCC4)c1	51.1% (active)
COc1cc2c(C(=O)N3CCN(C)CC3)c(C)oc2cc1Br	11.7%
CCN(C(=O)COc1cccc2cccnc12)C1CCS(=O)(=O)C1 (centres undefined)	63.2% (active)
